# Bioassay records deposited in PubChem BioAssay by National Center for Advancing Translational Sciences (NCATS).
# This is one part of a sample in which hits are shown more often than they occur.
# Pf Dd2 inh – qHTS Primary assay for Inhibitors of Plasmodium falciparum Dd2 growth in vitro. P. falciparum Dd2 growth, SYBR Green, 72 h. Potency, µM (top dose mostly 28.9 µM), inactives show at the top dose activity, negative = inhibition, usual class: inhibitors. 4.3% of 120,000 active; active = well fitted inhibition curve with a large enough effect;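 also: plate controls were DMSO vehicle for no effect and reference drug for full effect; nearly all actives have a fitted effect of over 65% in size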
#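 Infected erythrocytes (Dd2, 0.3% parasitemia, 2.5% hematocrit final) are added to compound in RPMI-1640/Albumax II medium, grown 72 h at 37C in low oxygen, then lysed with saponin/Triton-X containing SYBR Green and read by fluorescence.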
# Numbers without * were called inactive; i = inactive; [ ] = remark or other dose. Potency is read from the fitted curve at half-maximal effect.
SMILES,Pf Dd2 inh
CSc1ccc(/C=C/c2nc3ccccc3n2S(=O)(=O)c2cccc(Cl)c2)cc1,i
O=C1Cc2c(-c3cccc(C(F)(F)F)c3)n[nH]c2CN1CCc1ccncc1,-5.5%[44.1 µM]
CCOc1ccc(Cl)cc1CN(C)C(=O)C1CC(=O)N(CC)C1 (stereo not given),-9.1%
COC(=O)C1=CN(CC(=O)NCc2ccc(OC)cc2)S(=O)(=O)N=C1C,22.8%
NC(=O)c1ccc(Nc2cnc3ccc(-c4ccccc4)nn23)cc1,-10.8%[44.1 µM]
O=C(c1ccc(Cn2ccnc2)o1)N1CCC2(CC1)NCCc1c2[nH]c2ccccc12,12.6µM*
CC(C)c1nnc(C2CN(C(=O)c3nccc4ccccc34)CC23CCOCC3)o1 (stereo not given),i
O=C(NCc1ccc(Cl)cc1)c1cc2ccc3cccnc3c2[nH]1,-17.2%
CN(C)C(=O)N1CCN(c2ccc(C=O)cc2)C(=O)C1,1.7%[44.1 µM]
O=C(c1cn(C2CCCCC2)nn1)N1CCSCC1,0.4%
COc1cc2c(cc1OCc1ccccc1)N(C(=O)C(C)C)CC21CCN(C)CC1,i
O=C(C1CC(=O)N(C2CC2)C1)N1CCC(Oc2cccc(Cl)c2)CC1 (stereo not given),-0.6%
CCC(CC)c1cc([C@H]2CN3CC[C@H]2C[C@@H]3COC(=O)Nc2ccc(C(C)(C)C)cc2)nc(-c2ccncc2)n1,1.26µM*
COc1ccc(CCNC(=O)C2CCN(S(=O)(=O)c3c(C)noc3/C=C/c3ccc(C)cc3)CC2)cc1OC,-5.2%
O=C(c1cccnc1)N1CCC(c2nnc3n2C(C(=O)N2CCOCC2)CC3)CC1 (stereo not given),25.7%[44.1 µM]
CNC(=O)C1CCCN(S(=O)(=O)c2ccccc2)CCC(=O)NCC1 (stereo not given),20.5%
Cc1cccc(OCC2(CNC(=O)c3cnccn3)C[C@@H](O)[C@@H](O)C2)n1 (stereo not given in full),-20.1%[44.1 µM]
CCN(CCn1cccn1)C(=O)c1csc2nc(-c3cccc(F)c3)cn12,-7.3%
Cc1ccc([C@@H]2CN(C(=O)c3snnc3C)[C@@H]3C4CCN(CC4)[C@@H]32)cc1,14.1µM*
COc1ccc(-c2noc(CCC(=O)Nc3ccc(C(F)(F)F)cc3)n2)cc1,-16.0%
CC(C)C1=NOC2(CCCN(C(=O)c3ccccc3)C2)C1 (stereo not given),9.2%[44.1 µM]
COc1cc2c(cc1Oc1ccccc1)NC(=O)C21CCN(Cc2ccccc2)CC1,i
CCCNC(=O)OC[C@H]1C[C@@H]2CCN1C[C@@H]2c1cc(C(CC)CC)nc(-c2ccncc2)n1,1.41µM*
COc1ccc(-c2cccc3c2CCNC3)cc1OC,11.2µM*
CC(C)C(=O)NCC(c1ccc2c(c1)OCO2)N1CCN(c2ccccc2)CC1 (stereo not given),7.1%
SMILES,Pf Dd2 inh
CCc1noc(-c2cccn3c(CNC(=O)c4ccc(F)c(F)c4)nnc23)n1,-3.9%
Cc1cnc(C2CCOCC2)n1C1CCN(C(=O)Nc2ccc3c(c2)OCCO3)CC1,7.94µM*
COc1cccc(CC(=O)N2[C@@H]3CC[C@H]2CC(NC(=O)c2ccncc2)C3)c1 (stereo not given in full),-0.9%
O=C([C@@H]1C[C@H](Oc2cccnc2)CN1C(=O)CCc1c[nH]c2ccccc12)N1CCOCC1,3.98µM*
CN1CC(=O)N(C2CCCNCC2)Cc2c1ncnc2N1CCSCC1 (stereo not given),2.7%
O=C(c1ccc(C(F)(F)F)cc1)N1CCC2(C1)C(=O)Nc1ccccc12 (stereo not given),-7.8%
Cc1ccc(CN(C)Cc2ccc(F)cc2)cc1,9.7%[44.1 µM]
O=C(c1ccc(F)cc1)n1nc(-c2ccccc2)nc1NCc1ccco1,32.4%
CCNC(=O)N1CCCN(S(=O)(=O)c2ccccc2)CCC(=O)NCC1,0.2%
O=C(NCC1CCN(Cc2ccccc2Cl)CC1)c1cc2ccc3cccnc3c2[nH]1,7.94µM*
COc1ccccc1C(=O)N1[C@H]2CC[C@@H]1c1cnc(-c3ccccc3)nc1C2,i
O=C(Nc1ccc2c(c1)CN(Cc1ccc(Cl)cc1)C(=O)CO2)c1ccccc1,-13.7%
CCn1cnnc1CC1CCNC1 (stereo not given),14.3%
c1ccc(C(CNc2nccc(-c3ccncc3)n2)N2CCOCC2)nc1 (stereo not given),2.4%
Cc1ccc2nc(CO[C@H]3CN(Cc4ccc(Cl)cc4)C[C@H]3F)[nH]c2c1,-5.1%[44.1 µM]
O=c1[nH]c(N2CCOCC2)nc2c1CCN(Cc1ccc(Cl)cc1F)CC2,0.316µM*
CCC1CCc2nc3sc(C(=O)Nc4ccc(F)c(Cl)c4)c(N)c3cc2C1 (stereo not given),-6.8%
Cc1[nH]c2ccccc2c1CN1CCc2nc(N3CCOCC3)[nH]c(=O)c2CC1,i[5.79 µM]
N#Cc1c(C(F)(F)F)cc(-c2ccc(F)cc2)nc1SCC(=O)Nc1ccccc1,-1.0%
O=C(NCc1ccc2c(c1)OCO2)c1nc(-c2cccc(C(F)(F)F)c2)c2ccccn12,i
CCc1ccc(NC(=O)c2ccc3c(c2)N(Cc2ccc(C)cc2)CCS3)cc1,8.91µM*
Cc1ccc(C)c(-c2cc3c(=O)n(CCNC(=O)c4c(F)cccc4Cl)ccn3n2)c1,-1.8%
O[C@@H]1CCN(Cc2nc(C3(O)CCN(C4CCOCC4)CC3)cs2)C1,8.6%[44.1 µM]
O=C(c1cc(F)c(F)c(F)c1)N1CCC2(CCCNC2)C1 (stereo not given),3.4%
O=C(NC1CC1)c1ccc2nnc(-c3ccc(Cl)cc3)n2c1,7.1%
SMILES,Pf Dd2 inh
Cc1noc(-c2cccn3c(CNC(=O)c4ccoc4)nnc23)n1,i
COc1ccccc1Nc1cnc2ccc(-c3ccccc3OC)nn12,-3.9%[44.1 µM]
c1cncc(CN2CCC(Oc3nccnc3N3CCc4ccccc43)C2)c1 (stereo not given),3.55µM*
Cn1c(=O)c2cc(C(=O)NCCCN3CCN(c4ccc(F)cc4)CC3)sc2c2ccccc21,-4.4%
O=S(=O)(Nc1nc2n(n1)C(c1ccc(F)cc1)C=C(c1ccccc1)N2)c1ccccc1 (stereo not given),-0.3%
O=C(N[C@@H]1COCC[C@@H]1OCc1cscn1)c1ccc2c(c1)CCO2,-6.5%
Cc1cn2nc(C(=O)NCC(C)C)cc2c(N2CCCC2)n1,i
CN1CCN(c2ncc3c(n2)CCN(Cc2ccc(Br)s2)C3)CC1,-9.1%
Cc1c(CN(C)c2cc(C3CC(O)C3)nc(N)n2)[nH]c2ccccc12 (stereo not given),-15.6%
Cc1ccccc1-n1cc(-c2ccnc(NC(C)Cc3ccncc3)n2)cn1 (stereo not given),8.91µM*
O=C(NCc1cccc(Cl)c1)c1cc2ccc3cccnc3c2[nH]1,12.6µM*
COc1cc2c(cc1OC1CCCC1)NC(=O)C21CCN(c2cc(NC3CC3)ncn2)CC1,-23.4%
Cc1ccc(NS(=O)(=O)c2ccc3c(c2)NC(=O)CCS3)cc1C,10µM*
C#CCSc1nc(-c2ccccc2)cc(-c2ccccc2)c1C#N,5.9%[0.594 µM]
O=C(c1ccc2c(c1)OCO2)N1CCCC2(CC(c3ccccn3)=NO2)C1 (stereo not given),i
COc1cccc(-c2cc(C(=O)N3CCC4(CC3)[C@H](O)C[C@@H]4OC)[nH]n2)c1,1.1%
COc1cc2c(cc1OCc1ccccc1)N(C(=O)Cc1ccc3c(c1)OCO3)CC21CCN(C)CC1,i
c1cncc(-c2nc(-c3ccc(OC4CNC4)cc3)no2)c1,5.01µM*
CC(C)CNC(=O)C1Cn2cccc2C(=O)N1C (stereo not given),0.7%
Cc1ccc(Nc2nc(C(N)=O)c(NC(=O)c3ccccc3Br)s2)cc1,10µM*
CCCCNC(=O)CCc1c(C)nc2c(c(C)nn2-c2ccccc2)c1C,-22.6%
